Among the test systems are HCT-15 colon; HT29 colon; SNB-75 CNS; SNB-19 CNS; U251 CNS; PC-3 prostate; SK-MEL-5 melanoma; UACC-62 melanoma; LOX IMVI melanoma; SK-MEL-28 melanoma; SK-MEL-2 melanoma; EKVX NSCLC; SN12C renal; UO-31 renal; TK-10 renal; ACHN renal; CAKI-1 renal; A498 renal; CCRF-CEM leukemia; MOLT-4 leukemia.
Assay in all cases: NCI-60 one-dose screen, 48 h (100 = growth as untreated, 0 = no growth, -100 = all killed)
Holding throughout (conditions): 10 µM

The panel holds about 83,000 compounds, 20% with a hit somewhere; the sample as a whole holds those more often.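 Note: values are percent growth. 100 is the growth of untreated cells, values between 100 and 0 indicate rising inhibition; between -100 and 0 indicates cell death.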 A number with no mark means an inactive call. The source made the active and inactive calls. The calls were made as follows: active = growth percent below 10; inactive = the rest.

Turning to `O=c1oc2ccc(-c3ccc(F)cc3F)cc2c(=O)n1-c1ccc(Cl)c(C(F)(F)F)c1`, the growth in the experiment with HCT-15 colon is -12% (active); in the experiment with HT29 colon it was 9.55% (active); in the experiment with SNB-75 CNS, -4.03% (active); with SNB-19 CNS it was 14.7%; with U251 CNS, 7.99% (active); with PC-3 prostate, 0.205% (active). The growth is -91.4% (active) with SK-MEL-5 melanoma; -54.1% (active) in the experiment on UACC-62 melanoma; -38.6% (active) in the experiment with LOX IMVI melanoma; -20.1% (active) with SK-MEL-28 melanoma; -62% (active) in the experiment on SK-MEL-2 melanoma; -4.43% (active) with EKVX NSCLC. The growth in the experiment with SN12C renal was -15% (active); in the experiment with UO-31 renal it was -3.08% (active); in the experiment with TK-10 renal, 15.3%; in the experiment on ACHN renal, -10.9% (active); in the experiment on CAKI-1 renal, -15.8% (active); with A498 renal, -17.6% (active). The results for the growth with CCRF-CEM leukemia and in the experiment with MOLT-4 leukemia were -5.71% (active) and -8.23% (active), respectively.
On to `OCc1[nH]nc2cc(Nc3ncc4ccc(Br)c(OC5CCC(O)CC5)c4n3)ccc12` (stereo not given), for which the growth with HCT-15 colon was -5.87% (active); with HT29 colon, -41.1% (active); in the experiment with SNB-75 CNS, -44.1% (active); with SNB-19 CNS, 6.37% (active); with U251 CNS, 8.55% (active); with PC-3 prostate, 9.54% (active). Further, the growth was -99.1% (active) with SK-MEL-5 melanoma; -89.2% (active) in the experiment with UACC-62 melanoma; -81.5% (active) in the experiment on LOX IMVI melanoma; -68.7% (active) in the experiment with SK-MEL-28 melanoma; -75.8% (active) in the experiment on SK-MEL-2 melanoma; -27.8% (active) with EKVX NSCLC. The growth with SN12C renal is 1.92% (active); in the experiment on UO-31 renal, -27.2% (active); in the experiment with TK-10 renal it was -89.6% (active); with ACHN renal it was 0.365% (active); in the experiment with CAKI-1 renal, -17.2% (active); with A498 renal, -26.7% (active). Moreover, the results for the growth with CCRF-CEM leukemia and with MOLT-4 leukemia were 0.234% (active) and 1.17% (active), respectively.
In the case of `COc1ccc(CN2[C@H](C(=O)NCc3ccc(C(=O)NO)cc3)Cc3c([nH]c4ccccc34)[C@H]2C2CC2)cc1`, the growth with HCT-15 colon is 44.4%; in the experiment on HT29 colon it was 39.7%; with SNB-75 CNS, 74.5%; in the experiment with SNB-19 CNS it was 63.4%; in the experiment on U251 CNS, 47.9%; with PC-3 prostate it was 54.6%. Moreover, the growth with SK-MEL-5 melanoma was 67.3%; in the experiment with UACC-62 melanoma, 20.9%; in the experiment on LOX IMVI melanoma it was 35.1%; with SK-MEL-28 melanoma, 43.7%; in the experiment with SK-MEL-2 melanoma, 44.9%; with EKVX NSCLC it was 51.6%. The growth in the experiment on SN12C renal is 70.5%; in the experiment with UO-31 renal, 66.4%; in the experiment with TK-10 renal, 53.2%; with ACHN renal, 76.4%; in the experiment on CAKI-1 renal it was 72.3%; in the experiment with A498 renal it was 65%. The growth is 28.8% with CCRF-CEM leukemia and 26.6% with MOLT-4 leukemia.
For `O=C(Cn1nc(-c2ccccc2)ccc1=O)NN1C(=O)c2ccccc2C1=O`, the growth in the experiment with HCT-15 colon was 99.2%; in the experiment with HT29 colon, 120%; with SNB-75 CNS, 107%; with SNB-19 CNS it was 89.8%; in the experiment with U251 CNS, 102%; in the experiment on PC-3 prostate, 97.8%. Also, the growth was 100% in the experiment on SK-MEL-5 melanoma; 106% in the experiment on UACC-62 melanoma; 92.7% with LOX IMVI melanoma; 108% with SK-MEL-28 melanoma; 104% with SK-MEL-2 melanoma; 101% in the experiment on EKVX NSCLC. The growth is 123% with SN12C renal; 85.8% in the experiment on UO-31 renal; 105% in the experiment with TK-10 renal; 99% in the experiment with ACHN renal; 95.3% with CAKI-1 renal; 103% in the experiment on A498 renal. The figures for the growth with CCRF-CEM leukemia and in the experiment on MOLT-4 leukemia were 102% and 108%, respectively.
Take `O=C(CNc1nc(-c2ccccc2)cs1)Nc1ccc([N+](=O)[O-])cc1Cl`: the growth was 1.43% (active) in the experiment on HCT-15 colon; 34.8% with HT29 colon; 82.3% in the experiment with SNB-75 CNS; 43.8% in the experiment with SNB-19 CNS; 15.8% with U251 CNS; 38.2% in the experiment on PC-3 prostate. The growth in the experiment on SK-MEL-5 melanoma was 8.63% (active); in the experiment with UACC-62 melanoma it was 20.5%; with LOX IMVI melanoma it was -11.1% (active); in the experiment on SK-MEL-28 melanoma, 62.1%; with SK-MEL-2 melanoma, 20.1%; with EKVX NSCLC it was 18.5%. Besides, the growth with SN12C renal is 13.4%; with UO-31 renal it was 25.5%; with TK-10 renal, 52.9%; with ACHN renal it was 38.8%; in the experiment with CAKI-1 renal, 44.9%; in the experiment on A498 renal, 55%. Besides, the growth with CCRF-CEM leukemia is 15.3%; in the experiment with MOLT-4 leukemia, 11%.
As for `CN1CCN(Cc2ccc(C(=O)Nc3cccc(Nc4ccc5cc(O)ccc5n4)c3)cc2C(F)(F)F)CC1`, the growth with HCT-15 colon is -81% (active); in the experiment with HT29 colon, -49.4% (active); in the experiment on SNB-75 CNS, -11.4% (active); in the experiment on SNB-19 CNS it was -54% (active); in the experiment on U251 CNS, -65% (active); in the experiment with PC-3 prostate, -22.9% (active). For the same compound, the growth in the experiment on SK-MEL-5 melanoma was -99.7% (active); in the experiment on UACC-62 melanoma, -90.1% (active); in the experiment with LOX IMVI melanoma, -93.5% (active); with SK-MEL-28 melanoma it was -91.9% (active); in the experiment with SK-MEL-2 melanoma, -95% (active); in the experiment with EKVX NSCLC, -40.7% (active). In addition, the growth is -64% (active) in the experiment on SN12C renal; -36.8% (active) with UO-31 renal; 24% in the experiment with TK-10 renal; -56.8% (active) in the experiment on ACHN renal; -28% (active) with CAKI-1 renal; 148% with A498 renal. Also, the growth was -37.1% (active) with CCRF-CEM leukemia and -41.1% (active) in the experiment on MOLT-4 leukemia.
With `Clc1ccc2c(N/N=C/c3c[nH]c4ccc(Br)cc34)ccnc2c1`, the growth in the experiment with HCT-15 colon was -80.3% (active); in the experiment with HT29 colon, -3.08% (active); with SNB-75 CNS it was -91.1% (active); with SNB-19 CNS, -85.6% (active); in the experiment with U251 CNS, -25.6% (active); in the experiment with PC-3 prostate, -52.9% (active). Further, the growth is -100% (active) in the experiment with SK-MEL-5 melanoma; -85.4% (active) in the experiment with UACC-62 melanoma; -77.7% (active) in the experiment on LOX IMVI melanoma; -98.5% (active) in the experiment on SK-MEL-28 melanoma; -93% (active) with SK-MEL-2 melanoma; -93% (active) in the experiment with EKVX NSCLC. Besides, the growth with SN12C renal was -56.3% (active); in the experiment on UO-31 renal, -95.8% (active); in the experiment on TK-10 renal, -67.2% (active); in the experiment on ACHN renal, -90.8% (active); with CAKI-1 renal, -94% (active); in the experiment on A498 renal it was -77% (active). The growth with CCRF-CEM leukemia is -7.03% (active); in the experiment on MOLT-4 leukemia it was -48.7% (active).

For the origin of these results see PubChem BioAssay (NCI).
